These results are taken from PubChem BioAssay AID504850 (National Center for Advancing Translational Sciences (NCATS), 2011).

About 1,200 (52%) of roughly 2,300 compounds were called active. Another 34% or so got no clear call; they are omitted. So high a share suggests a set chosen from earlier hits. The list shows a part of the results. A number with no mark means an inactive call. Calls come from the whole dose curve; as a rule, active = well fitted inhibition curve with a large enough effect; inconclusive = small, poorly fitted or top-dose-only effect, or effect the other way; inactive = no such curve, though single readings can be large or run the other way.
% is set by controls: 0 for no effect and ±100 for the full control effect; potency is the fitted concentration of half-maximal effect.

A short description of the experiment: Confirmation screen for delayed death inhibitors of the malarial parasite plastid, 48 hour incubation. Note: nearly all actives have a fitted effect of over 65% in size. The settings on record: P. falciparum-infected erythrocytes, luciferase growth; series mostly up to 28.7 µM; activity change, negative = inhibition: at the top concentration. The gist of the method: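 Single-generation (48 h, 37 C) exposure of integrated firefly luciferase-reporter P. falciparum in red cells, 0.1% parasitemia at 2% hematocrit, Albumax-supplemented RPMI. Falling luciferase signal marks parasite growth inhibition.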
On to `CCOc1ccc(-n2c(N)c(-c3nc4ccccc4n3C)c3nc4ccccc4nc32)cc1`, for which the Potency is 3.98 µM (active).

With `Cn1c(=O)c2c([nH]c(=O)n2C)n(C)c1=O`, the “activity change, negative = inhibition” value is -0.358%. For `Cc1ccc(-n2ncc3c2CC(C)(C)CC3NC(=O)c2c(C)noc2C)cc1` (configuration not stated), the Potency was 11.2 µM (active). The same measure, in the same setting: the result for `COc1ccccc1N1CCN(C2CCCN(Cc3ccc(Cl)cc3)C2)CC1` (configuration not stated) reads 6.31 µM (active). In the case of `O=C(Nc1cccc(S(=O)(=O)NCc2ccco2)c1)c1cc(-c2ccc(F)cc2)nc2ccccc12`, the “activity change, negative = inhibition” value was -0.526%. On to `CCCC(=O)NC(c1ccccc1)c1c(O)ccc2ccccc12` (configuration not stated), for which the Potency is 7.08 µM (active). For the compound `C=CCNC(=O)c1cnc2n(c1=O)CCS2`, the “activity change, negative = inhibition” value was -0.495%.

For the compound `O=c1[nH]c(=O)n(Cc2ccco2)c2c1C(C(F)(F)F)(C(F)(F)F)N=C(CCc1ccccc1)N2`, the Potency was 11.2 µM (active). As for `CCn1c(=O)c(CCC(=O)N2CCOCC2)c(C)c2c(C)nn(-c3ccccc3)c21`, the Potency was 14.1 µM (active). On to `COc1ccc(CCNC(=O)/C(=C/c2cccnc2)NC(=O)c2ccccc2)cc1OC`, for which the Potency was 12.6 µM (active). Same read-out and setting: the result for `COc1cccc(C(=O)/C=C/c2ccc(OCC#N)c(OC)c2)c1` reads 10 µM (active); that for `Cc1c(OCC(=O)NCc2cccnc2)ccc2c3c(c(=O)oc12)CCCC3`, 10 µM (active). Consider `O=C(NC1CC1)C1=C[C@@H](C2CCCCC2)C[C@@H](OCc2ccc(CO)cc2)O1`, for which the Potency was 12.6 µM (active).

In the case of `CCCNC(=O)COC(=O)c1ccccc1C(=O)c1ccc(Cl)c([N+](=O)[O-])c1`, the Potency is 12.6 µM (active). On the same count and under the same terms, then `CCOC(=O)Cn1nnnc1C(CC)N(Cc1cccs1)Cc1cc2ccc(OC)cc2[nH]c1=O` (configuration not stated), with 10 µM (active). As to `CCCN1C2=C(C(=O)CCC2)C(c2ccc(O)c(Br)c2)C2=C1CCCC2=O`, the Potency was 12.6 µM (active).

Consider `O=C(NCc1ccc2c(c1)OCO2)c1nc(S(=O)(=O)Cc2ccccc2F)ncc1Cl`, for which the “activity change, negative = inhibition” value is -11.3%. As for `N#CCc1ccc(C(=O)c2ccccc2F)s1`, the “activity change, negative = inhibition” value is 0.887%. Regarding `COc1ccccc1-n1c(=S)[nH]c2c(sc(=S)n2-c2ccc(C)cc2C)c1=O`, the Potency is 3.16 µM (active). `COc1cccc(NC(=O)c2ccc3c(c2)C(=O)N(CC2CCCO2)C3=O)c1` (configuration not stated): the “activity change, negative = inhibition” value was -4.19%. In the case of `Cc1ccc(C(=O)NCCn2ccc3ccccc32)cc1[N+](=O)[O-]`, the “activity change, negative = inhibition” value was 20.4%.

As for `Cc1ccc(C(=O)OCc2nnc(-c3ccc(Br)cc3)o2)cc1`, the “activity change, negative = inhibition” value is -7.51%. With `CCN(CC(=O)Nc1c(F)cccc1F)C(=O)c1ccc(S(=O)(=O)NCc2ccco2)cc1`, the “activity change, negative = inhibition” value was -12.2%. In the case of `CCOc1ccccc1Nc1nnc(SC(C)C(=O)Nc2nc(-c3ccccc3)cs2)s1` (configuration not stated), the Potency was 14.1 µM (active). The same measure, in the same setting: the result for `CCCN1C(=O)c2ccccc2NC1c1ccc(OC)cc1O` (configuration not stated) reads 12.6 µM (active); that for `O=C(Nc1ccccc1SCC1CSc2nc3ccccc3c(=O)n21)c1ccccc1Cl` (configuration not stated), 11.2 µM (active). As to `O=C(O)CCNS(=O)(=O)c1cccc(Br)c1`, the “activity change, negative = inhibition” value was -11.5%. Take `CC(=O)N1CCc2cc(S(=O)(=O)N3CC(C)CC(C)C3)ccc21` (configuration not stated): the Potency was 11.2 µM (active). Consider `CCOc1ccc(N(C(=O)c2snc(C(N)=O)c2N)C(C(=O)NCC2CCCO2)c2c[nH]c3ccccc23)cc1` (configuration not stated), for which the Potency was 3.55 µM (active). Still for that read-out and setting: then `O=[N+]([O-])c1c(Nc2ccccc2O)cc(Cl)c2nonc12`, with 5.62 µM (active). Still for that read-out and setting: the result for `COc1cccc2sc(NNC(=O)c3nc4ccccc4s3)nc12` reads 15.8 µM (active); that for `O=C(CN(c1ccc2c(c1)OCCO2)S(=O)(=O)c1ccccc1)NCc1ccc(Cl)cc1`, 7.94 µM (active). In the case of `CCCc1c(C)c2cccc(C)c2[nH]c1=O`, the “activity change, negative = inhibition” value is -16.3%. With `CCOC(=O)c1c(CS(=O)(=O)c2ccccc2)n(C)c2cc(Br)c(O)cc12`, the Potency was 12.6 µM (active). Still for that read-out and setting: then `O=C(c1ccc(Cl)cc1)C(CN1CCCC1)c1ccccc1` (configuration not stated), with 10 µM (active). Regarding `COc1cc(/C=N/NC(=O)c2cc(-c3ccccc3OC(C)C)nc3ccccc23)ccc1O`, the Potency was 14.1 µM (active). As for `O=C1NC(NS(=O)(=O)c2ccc(Cl)cc2)(C(F)(F)F)C(=O)N1Cc1cccnc1` (configuration not stated), the “activity change, negative = inhibition” value was -27.7%.

Take `CC(C)(C)Nc1nc(Cl)nc(NC2CCCCC2)n1`: the Potency is 14.1 µM (active).

As for `COC(=O)[C@@]12CCCN1[C@H](c1ccc(-c3cccc(Cl)c3)c(OC)c1)[C@H]1C(=O)N(C)C(=O)[C@H]12`, the Potency is 2.82 µM (active).

For `COc1cc(/C=C/C(=O)NC(=O)c2ccccc2O)ccc1OC(C)=O`, the Potency was 10 µM (active). With `Cn1c(=O)oc2cc(S(=O)(=O)NCCC(=O)NCc3ccc(F)cc3)ccc21`, the Potency was 15.8 µM (active). Same read-out and setting: the result for `Cc1ccc(-c2nnc(SCC(=O)N/N=C/c3cccs3)n2-c2ccc(C)cc2)cc1` reads 11.2 µM (active); that for `CCOC(=O)CSc1nc2sc3c(c2c(=O)n1C1CCCCC1)CCN(C)C3`, 3.16 µM (active); that for `CC(C)N1CCc2c(sc(NC(=S)NC(=O)c3ccccc3)c2C#N)C1`, 10 µM (active).

As for `CCN1CCN(Cc2c(O)ccc3c2O/C(=C\C=C\c2ccccc2)C3=O)CC1`, the Potency was 3.98 µM (active). `NC1=NC[C@H](Cc2ccc(O)cc2)N1CCc1cccc(F)c1`: the Potency is 7.94 µM (active).

Take `Cc1cccc[n+]1CC(=O)c1ccc(NC(=O)c2ccccc2)cc1`: the Potency is 7.94 µM (active). Same read-out and setting: the result for `CCOc1cccc2sc(NC(=O)CCS(=O)(=O)c3ccccc3)nc12` reads 11.2 µM (active).

Consider `CCCc1cc(NCCCN2CCOCC2)n2c(nc3ccccc32)c1C#N`, for which the Potency is 8.91 µM (active). As for `Cc1ccccc1C1=NC(C(F)(F)F)(C(F)(F)F)c2c(n(-c3ccc(F)cc3)c(=O)[nH]c2=O)N1`, the Potency is 10 µM (active).

With `COc1ccc(C(c2c(C)n(C)n(-c3ccccc3)c2=O)c2c(C)n(C)n(-c3ccccc3)c2=O)cc1`, the Potency is 14.1 µM (active). For the compound `Cc1oc(-c2ccccc2Cl)nc1Cn1cccc1C1=NC(c2ccccc2)CO1` (configuration not stated), the Potency was 12.6 µM (active).

For `CCc1ccc(-c2cn(C3CCCCC3)c(=S)[nH]2)cc1`, the Potency was 14.1 µM (active). With `COc1ccc(CCC(C)N2CCC(Oc3ccc(C(=O)N4CCCC4)cc3)CC2)cc1` (configuration not stated), the Potency was 12.6 µM (active). The same measure, in the same setting: the result for `CC1CCCCC1NC(=O)/C(C#N)=C/C=C/c1ccccc1[N+](=O)[O-]` (configuration not stated) reads 5.01 µM (active); that for `Cc1c(CN2CCC(CO)(CCOc3ccccc3)CC2)[nH]c2ccc(Cl)cc12`, 7.08 µM (active). As for `COc1ccc(-c2nnc3ccc(SCC(=O)Nc4nc5ccc(C)cc5s4)nn23)cc1OC`, the Potency is 1.26 µM (active). The same measure, in the same setting: then `Nc1[nH]nc2nc(NCc3ccccc3)c3c(c12)CCN(Cc1ccccc1)C3`, with 15.8 µM (active). The same measure, in the same setting: the result for `CCOc1ccc(C2c3[nH]c4ccccc4c3CCN2Cc2cccn2-c2ncccn2)cc1` (configuration not stated) reads 12.6 µM (active).

Turning to `O=C(CNC(=O)c1cccc(S(=O)(=O)N2CCc3ccccc32)c1)Nc1ccc(F)c(F)c1F`, the Potency was 12.6 µM (active). As to `COc1ccc(NS(=O)(=O)c2ccc(N3CCOCC3)c(NC(=O)c3ccc(OC)cc3)c2)cc1`, the Potency is 11.2 µM (active).

As for `COc1cccc(-c2ccc3ncnc(NCc4cccs4)c3c2)c1`, the Potency is 11.2 µM (active). As for `CN1c2ccccc2-c2nc3ccccc3n2C1c1cccs1` (configuration not stated), the Potency was 7.08 µM (active). In the case of `COc1cccc(S(=O)(=O)NCc2ccc(C(=O)NCc3ccccn3)cc2)c1`, the “activity change, negative = inhibition” value is -4.44%.

Consider `C(=C\c1nc(N2CCCCCC2)c2ccccc2n1)/c1ccccc1`, for which the Potency is 6.31 µM (active). Turning to `O=C(/C(=C/c1ccc(Cl)cc1)c1nc2ccccc2[nH]1)c1ccccc1`, the Potency was 1.41 µM (active). `COc1ccc(CN2CCN(C(=O)c3ccc(CNS(=O)(=O)c4ccc(C)cc4)cc3)CC2)c(OC)c1OC`: the Potency is 12.6 µM (active). The same measure, in the same setting: the result for `CCc1nc(Nc2ccncc2)c2oc3ccccc3c2n1` reads 10 µM (active); that for `O=C(NC1CCCCC1)c1ccc(CS(=O)Cc2ccccc2Cl)o1` (configuration not stated), 12.6 µM (active). The same measure, in the same setting: the result for `CC(=O)Nc1ccc(OCc2cccc3ccccc23)cc1` reads 12.6 µM (active); that for `COc1ccc2[nH]c3c(c2c1)CCN1C(=O)N([C@@H](C)C(=O)NCCc2ccc(F)cc2)C(=O)[C@]31C`, 12.6 µM (active).

Consider `CC1S/C(=N/N=C/c2ccco2)N(Cc2ccccc2)C1=O` (configuration not stated), for which the “activity change, negative = inhibition” value is -10.7%. As to `Cc1ccccc1-n1nc2c(c1NC(=O)C1CCCC1)CS(=O)(=O)C2`, the “activity change, negative = inhibition” value is -20.1%. For the compound `CCC1S/C(=N/N=C/c2ccco2)N(Cc2ccccc2C)C1=O` (configuration not stated), the Potency was 11.2 µM (active). On the same count and under the same terms, the result for `COc1ccc(Nc2nnc(-c3ccc(C)cc3)c3ccccc23)cc1C(=O)N1CCCCC1` reads 2.51 µM (active). For `Cc1cc(OCCN2CCN(S(=O)(=O)c3ccccc3F)CC2)ccc1C(C)C`, the “activity change, negative = inhibition” value is -46.5%. Take `Cc1cccc(C)c1NC(=O)CCCSc1nnc(-c2ccc(F)cc2)n1-c1ccccc1`: the Potency is 15.8 µM (active). Same read-out and setting: then `C=C1C(=O)O[C@@H]2[C@H]1CC[C@H](C)[C@]1(O)CCC(=O)[C@@]21C`, with 12.6 µM (active); and `COc1ccc(-c2cc(C)no2)cc1S(=O)(=O)Nc1cccc(CN2CCCC2)c1`, with 14.1 µM (active). `Cc1ccc2nc(CNC(=O)C3CCC(=O)N(Cc4ccccc4F)C3)cn2c1` (configuration not stated): the Potency was 12.6 µM (active).

As for `CC(SC#N)C(=O)C12CC3CC(CC(C3)C1)C2` (configuration not stated), the Potency was 8.91 µM (active).

Take `Cc1cc(C(=O)NC2CCCc3c2cnn3-c2cccc(C)c2C)no1` (configuration not stated): the “activity change, negative = inhibition” value is -9.26%.

For `Cc1c(O)ccc(C(=O)CN2CCN(Cc3ccc4c(c3)OCO4)CC2)c1O`, the Potency is 14.1 µM (active). Same read-out and setting: then `O=C(NC1CCCC1)c1ccc([N+](=O)[O-])s1`, with 14.1 µM (active). As to `CC(C)Cc1csc(NC(=O)C(C)C)c1C(=O)O`, the “activity change, negative = inhibition” value was -20.8%.

With `COc1cc2c(cc1OC)CN(CC(=O)Nc1ccc(S(=O)(=O)N3CCCC3)cc1)CC2`, the Potency was 15.8 µM (active).

With `CCn1c(Cc2ccccc2)nnc1SCC(=O)Nc1nc(C)cs1`, the Potency is 12.6 µM (active). Same read-out and setting: the result for `Cc1[nH]c(=O)c(C(=O)/C=C/c2ccccc2F)c2c1CCCC2` reads 7.08 µM (active); that for `CN1CCN(c2ncnc3c2c(-c2ccccc2)cn3-c2ccc(F)cc2)CC1`, 11.2 µM (active).

Consider `CO[C@@H]1[C@@H](OC2OC(C)C(OC3CC(C)(O)C(OC(=O)CC(C)C)C(C)O3)C(N(C)C)C2O)[C@@H](CC=O)C[C@@H](C)C(=O)/C=C\C2O[C@H]2C[C@@H](C)OC(=O)C[C@H]1OC(C)=O` (some centres not stated), for which the Potency was 7.08 µM (active). Still for that read-out and setting: then `Cc1ccc(C)c(N2CCN(S(=O)(=O)c3ccc4c(c3)NC(=O)CS4)CC2)c1`, with 11.2 µM (active). For the compound `CCOC(=O)[C@H]1[C@H]2COc3cc(OC)ccc3[C@@H]2N2C(=O)N(c3ccc(Cl)cc3)C(=O)[C@@]12C`, the Potency was 12.6 µM (active).
